Test [1] in a line: ATG_GLI_CIS: Attagene CIS-FACTORIAL HepG2 Assay for human Zinc Finger Protein GLI1 (AID 2282945; active means hit-call score of the fitted dose curve at least 0.9, where 1 is the maximum; inactive means score below 0.9). The settings on record: HepG2, Attagene cis-factorial reporter mRNA, GLI element; actives raise or lower the signal. In a few lines:
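Transiently transfected HepG2 cells report endogenous transcription factor activity via cis-element-driven reporter units. After 24 h compound exposure, reporter mRNA was measured by RT-PCR with capillary electrophoresis; bidirectional fitting against DMSO baseline.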

The nature of test [2]: ATG_GRE_CIS: Attagene CIS-FACTORIAL HepG2 Assay for human Glucocorticoid Response Elements (GRE) (AID 2282947; active means hit-call score of the fitted dose curve at least 0.9, where 1 is the maximum; inactive means score below 0.9). Particulars: HepG2 GRE cis-reporter, Attagene multiplex mRNA; actives raise or lower the signal. The method, boiled down:
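Read-out: fluorescent reporter-transcript fragments separated by capillary electrophoresis after RT-PCR. Transiently transfected HepG2 cells carrying cis-element-driven reporter units were dosed for 24 h; gain or loss of signal fitted against DMSO control.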

Test [3] has as its target Hepatocyte nuclear factor 6 (Homo sapiens) (UniProt Q9UBC0). Briefly: ATG_HNF6_CIS: Attagene CIS-FACTORIAL HepG2 Assay for human Hepatocyte Nuclear Factor 6 (HNF6) (AID 2282952; active means hit-call score of the fitted dose curve at least 0.9, where 1 is the maximum; inactive means score below 0.9). The settings on record: HepG2 Attagene cis-factorial HNF6 reporter transcription; actives raise or lower the signal. The method, boiled down:
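Endogenous transcription factor activity in human HepG2 liver cells was captured through cis-regulated reporter constructs. After 24 h treatment, reporter mRNA was measured by RT-PCR with capillary electrophoresis, and activity was fitted in both directions relative to DMSO.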

The nature of test [4]: ATG_PBREM_CIS: Attagene CIS-FACTORIAL HepG2 Assay for human Phenobarbital-responsive Enhancer Module (PBREM) (AID 2282955; active means hit-call score of the fitted dose curve at least 0.9, where 1 is the maximum; inactive means score below 0.9). Particulars: HepG2 PBREM cis-reporter, Attagene multiplexed transcription; actives raise or lower the signal. In a few lines: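 Endogenous transcription factors in human liver HepG2 cells drive a PBREM cis-element reporter, whose transcript level after 24 h treatment is quantified by RT-PCR with capillary electrophoresis; activity fitted in both directions against DMSO.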

In test [5] the target is Signal transducer and activator of transcription 3 (Homo sapiens) (UniProt P40763). In words: ATG_STAT3_CIS: Attagene CIS-FACTORIAL HepG2 Assay for human Signal Transducer and Activator of Transcription 3 (STAT3) (AID 2282963; active means hit-call score of the fitted dose curve at least 0.9, where 1 is the maximum; inactive means score below 0.9). Particulars: HepG2, Attagene cis-factorial STAT3 reporter transcription; actives raise or lower the signal. The method, boiled down:
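Readout: fluorescent reporter mRNA fragments resolved by capillary electrophoresis. Setup: HepG2 transfected with MRTUs reporting endogenous transcription-factor activity, dosed 24 h. Gain or loss of signal fitted bidirectionally against DMSO control.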

Test [6] concerns the target Hepatocyte nuclear factor 4-alpha (Homo sapiens) (UniProt P41235). In words: ATG_HNF4a_TRANS: Attagene TRANS-FACTORIAL HepG2 Assay for human Hepatocyte Nuclear Factor 4 alpha (HNF4a) (AID 2282982). The settings on record: HepG2 HNF4a transactivation reporter, mRNA readout. The method, boiled down:
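Transient MRTU transfection of HepG2, 24 h dosing. Readout: reporter mRNA via RT-PCR + capillary electrophoresis, fluorescence; activity fit upward relative to DMSO control.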

Test [7] is described as follows: ATG_M_06_TRANS: Attagene TRANS-FACTORIAL HepG2 Assay for M06 Transcription Factor (Internal Marker) (AID 2282983). The settings on record: HepG2 Attagene TRANS M06 internal marker reporter. The method, boiled down:
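Human liver HepG2 cells bearing transiently transfected chimeric NR-GAL4 reporter units were treated with chemicals for 24 h. Total RNA was reverse-transcribed, reporter sequences amplified and labelled, then quantified by capillary electrophoresis. Activity was fitted upward relative to DMSO.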

In test [8] the target is human Retinoid X Receptor beta (RXRb), RXRB (gene 6257) (UniProt P28702). In words: ATG_RXRb_TRANS: Attagene TRANS-FACTORIAL HepG2 Assay for human Retinoid X Receptor beta (RXRb) (AID 2283013). In a few lines:
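After a 24 h incubation with test chemical, transfected HepG2 cells carrying NR-Gal4 fusions and GAL4-UAS reporter transcription units yield RNA whose reporter cDNA is FAM-labelled, HpaI-cut and sized by capillary electrophoresis; increases over DMSO are scored.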

Test [9] can be described thus: TOX21_p53_BLA_p3_viability: Viability Assessment in the Tox21 HCT-116 p53 Agonism Beta-lactamase Assay, Phase 3 (AID 2283593).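 Further: cells exposed to compound for 16 h before reading.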 In a few lines: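 HCT116 cells, 4000/well, dosed 5 h after plating by pin transfer (217-fold dilution from DMSO stock) and incubated 16 h at 37C, 5% CO2. Viability read as ATP luminescence with CellTiter-Glo after 30 min at room temperature.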

Test [10] deals with Cellular tumor antigen p53 (Homo sapiens) (UniProt P04637). Briefly: TOX21_p53_BLA_p3_ratio: Tox21 HCT-116 p53 Agonism Beta-lactamase Assay, Ratio, Phase 3 (AID 2283596). In a few lines: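 Cells were seeded at 4000/well, rested 5 h at 37C, then dosed with DMSO compound solutions (217-fold dilution) for 16 h. CCF4-AM substrate was loaded for 2 h at room temperature, and the 460/530 nm emission ratio was fitted for gain of signal versus DMSO.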
Sequence of Cellular tumor antigen p53 (Homo sapiens) (P04637 whole entry, looked up): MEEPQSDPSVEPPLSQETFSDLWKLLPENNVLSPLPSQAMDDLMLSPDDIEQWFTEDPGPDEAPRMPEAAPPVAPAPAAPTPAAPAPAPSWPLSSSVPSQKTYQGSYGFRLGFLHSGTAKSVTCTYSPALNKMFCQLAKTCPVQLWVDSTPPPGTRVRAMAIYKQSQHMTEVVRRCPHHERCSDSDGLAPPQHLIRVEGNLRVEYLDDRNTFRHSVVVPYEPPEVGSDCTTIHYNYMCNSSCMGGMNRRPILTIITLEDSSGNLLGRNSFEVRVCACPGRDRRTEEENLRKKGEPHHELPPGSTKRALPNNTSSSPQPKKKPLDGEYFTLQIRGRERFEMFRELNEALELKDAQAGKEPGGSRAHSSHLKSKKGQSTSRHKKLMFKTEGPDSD

Test [11] in a line: TOX21_p53_BLA_p5_viability: Viability Assessment in the Tox21 HCT-116 p53 Agonism Beta-lactamase Assay, Phase 5 (AID 2283600). The method, boiled down:
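Viability is taken from cellular ATP content, measured by luciferase luminescence in the same wells after the beta-lactamase ratio read. Cells are seeded at 4000 per well and exposed to DMSO-dissolved compounds, diluted 217-fold, for 16 h.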

Test [12] concerns the target Cellular tumor antigen p53 (Homo sapiens) (UniProt P04637). Briefly: TOX21_p53_BLA_p4_ratio: Tox21 HCT-116 p53 Agonism Beta-lactamase Assay, Ratio, Phase 4 (AID 2283601). In a few lines: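 HCT-116 p53 beta-lactamase reporter cells (4000/well) preincubated 5 h, then compound (217-fold dilution of DMSO stock) for 16 h at 37C. CCF4-AM substrate added 2 h at room temperature; 460/530 nm emission ratio fitted upward versus DMSO.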

Test [13] has as its target Heat shock factor protein 1 (Homo sapiens) (UniProt Q00613). Briefly: ATG_HSE_CIS: Attagene CIS-FACTORIAL HepG2 Assay for human Heat Shock Transcription Factor 1 (HSE) (AID 2282953; active means hit-call score of the fitted dose curve at least 0.9, where 1 is the maximum; inactive means score below 0.9). Particulars: HepG2 HSE cis-reporter, Attagene RNA transcription; actives raise or lower the signal. In a few lines:
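Read-out: fluorescence of reporter-specific RT-PCR fragments separated by capillary electrophoresis. HepG2 carrying transfected cis-element reporter units; 24 h dosing; activity fitted in both directions relative to DMSO baseline.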

Test [14] can be described thus: ATG_SREBP_CIS: Attagene CIS-FACTORIAL HepG2 Assay for human Sterol Regulatory Element Binding (SREBP) (AID 2282962; active means hit-call score of the fitted dose curve at least 0.9, where 1 is the maximum; inactive means score below 0.9). Particulars: HepG2 Attagene cis-factorial SREBP reporter, mRNA; actives raise or lower the signal. The method, boiled down:
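Endogenous factor activity is measured in HepG2 through multiplexed reporter units under cis-element control. Following a 24 h incubation, reporter transcripts are reverse-transcribed, PCR-amplified and sized by capillary electrophoresis; activity is fitted in both directions relative to DMSO.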

Test [15] is described as follows: ATG_NRF2_ARE_CIS: Attagene CIS-FACTORIAL HepG2 Assay for human Nuclear Factor Erythroid 2 Related Factor 2 (NFR2) response to Antioxidant Response Elements (ARE) (AID 2282992; active means hit-call score of the fitted dose curve at least 0.9, where 1 is the maximum; inactive means score below 0.9;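 on AC50: reporter mRNA level measured by RT-PCR and capillary electrophoresis fluorescence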). The settings on record: HepG2 Attagene ARE/NRF2 reporter, transcription factor activity; actives raise or lower the signal. In a few lines: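 Endogenous transcription factor activity in human liver HepG2 cells is tracked via a cis-element-driven reporter within a multiplexed set. mRNA induction is read by RT-PCR and capillary electrophoresis after 24 h, with DMSO as baseline.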

The nature of test [16]: ATG_Oct_MLP_CIS: Attagene CIS-FACTORIAL HepG2 Assay for human Octamer-Binding Transcription Factor (Oct) (AID 2282993; active means hit-call score of the fitted dose curve at least 0.9, where 1 is the maximum; inactive means score below 0.9). Particulars: HepG2 Attagene cis-factorial Oct reporter, mRNA; actives raise or lower the signal. The method, boiled down: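 Read-out: reporter mRNA via RT-PCR plus capillary electrophoresis of 6-FAM-labelled fragments. Transiently transfected HepG2, 24 h exposure, endogenous TF activity on cis elements. Gain or loss of signal fitted relative to DMSO.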

The target in test [17] is human Peroxisome Proliferator-activated Receptor alpha (PPARa), PPARA (gene 5465) (UniProt Q07869). Briefly: ATG_PPARa_TRANS: Attagene TRANS-FACTORIAL HepG2 Assay for human Peroxisome Proliferator-activated Receptor alpha (PPARa) (AID 2283001).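 On AC50: potency for gain of reporter signal over DMSO so agonist or activator.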 The method, boiled down:
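Transient HepG2 transfection, GAL4-UAS reporters, NR-Gal4 chimeras; 24 h compound exposure. Readout: reporter transcripts by RT-PCR, 6-FAM primer extension, HpaI digest, capillary electrophoresis. Positive direction vs DMSO baseline.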

The nature of test [18]: ATG_NF_kB_CIS: Attagene CIS-FACTORIAL HepG2 Assay for human Nuclear Factor Kappa B (NF-kB) (AID 2282991; active means hit-call score of the fitted dose curve at least 0.9, where 1 is the maximum; inactive means score below 0.9). Particulars: HepG2 Attagene cis-factorial NF-kB reporter mRNA; actives raise or lower the signal. In a few lines:
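Transient MRTU transfection of human HepG2 liver cells → 24 h chemical exposure → total RNA, oligo(dT) RT → PCR, 6-FAM primer extension, HpaI digest 2 h 37 C → CE fragment analysis. Bidirectional fitting, DMSO negative control.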

For test [19], the target named is Cellular tumor antigen p53 (Homo sapiens) (UniProt P04637). In words: TOX21_p53_BLA_p5_ratio: Tox21 HCT-116 p53 Agonism Beta-lactamase Assay, Ratio, Phase 5 (AID 2283599). The method, boiled down: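 HCT-116 p53-bla cells (4000/well) plated 5 h, dosed with compound (217-fold DMSO dilution) for 16 h at 37 C; CCF4-AM substrate 2 h at room temperature. Activity is the 460/530 nm emission ratio (405 nm excitation), fitted in gain-of-signal direction versus DMSO.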

Test [20] in a line: TOX21_p53_BLA_p2_viability: Viability Assessment in the Tox21 HCT-116 p53 Agonism Beta-lactamase Assay, Phase 2 (AID 2283591).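 Further: compound exposure lasted 16 h at 37 °C; actives lower the ATP signal meaning cytotoxicity.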 In a few lines: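 HCT116 p53-bla cells, 4000/well, dosed after 5 h plating (217-fold dilution of DMSO stocks) and incubated 16 h at 37C. Viability taken as cellular ATP by CellTiter-Glo luminescence after 30 min RT; signal loss marks cytotoxicity.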

The AC50 is the concentration at which the activity in the assay is half-maximal.

The structures appear in SMILES notation. Results filed as inconclusive are left out. Where a structure was tested more than once in an assay, its records may differ in their call. Activity calls are given as the source filed them. How the source made its calls, unless noted: active means hit-call score of the fitted dose curve at least 0.9, where 1 is the maximum; inconclusive means response in the unintended direction; inactive means score below 0.9.

Sequence of human Retinoid X Receptor beta (RXRb), RXRB (gene 6257) (P28702 whole entry, looked up, the tested form may be a part): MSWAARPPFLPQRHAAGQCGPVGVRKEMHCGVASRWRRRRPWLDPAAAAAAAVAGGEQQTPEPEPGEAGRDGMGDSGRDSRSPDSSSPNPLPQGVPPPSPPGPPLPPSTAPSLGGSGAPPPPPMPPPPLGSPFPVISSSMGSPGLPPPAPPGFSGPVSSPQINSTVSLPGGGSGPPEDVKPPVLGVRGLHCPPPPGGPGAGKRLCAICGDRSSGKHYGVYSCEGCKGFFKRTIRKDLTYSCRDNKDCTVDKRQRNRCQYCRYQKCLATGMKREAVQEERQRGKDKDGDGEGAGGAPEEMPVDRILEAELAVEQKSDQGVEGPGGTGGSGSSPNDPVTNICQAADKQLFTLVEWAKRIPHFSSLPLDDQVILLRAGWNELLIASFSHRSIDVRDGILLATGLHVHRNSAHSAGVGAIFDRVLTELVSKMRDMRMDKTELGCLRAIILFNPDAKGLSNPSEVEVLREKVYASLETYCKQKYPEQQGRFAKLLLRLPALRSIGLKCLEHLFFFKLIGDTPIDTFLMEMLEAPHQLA
Sequence of human Peroxisome Proliferator-activated Receptor alpha (PPARa), PPARA (gene 5465) (Q07869 whole entry, looked up, the tested form may be a part): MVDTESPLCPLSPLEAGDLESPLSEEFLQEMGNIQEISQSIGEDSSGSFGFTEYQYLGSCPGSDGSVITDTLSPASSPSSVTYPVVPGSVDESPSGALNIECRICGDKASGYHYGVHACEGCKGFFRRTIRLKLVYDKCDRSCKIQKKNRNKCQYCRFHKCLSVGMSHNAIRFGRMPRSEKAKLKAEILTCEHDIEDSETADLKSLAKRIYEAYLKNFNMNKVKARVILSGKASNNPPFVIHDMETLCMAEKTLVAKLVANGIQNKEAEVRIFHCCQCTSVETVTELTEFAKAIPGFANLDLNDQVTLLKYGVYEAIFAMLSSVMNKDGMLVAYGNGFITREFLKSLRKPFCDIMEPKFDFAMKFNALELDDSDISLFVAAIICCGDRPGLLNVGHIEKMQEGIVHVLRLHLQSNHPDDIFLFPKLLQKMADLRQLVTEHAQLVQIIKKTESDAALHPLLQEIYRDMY
Sequence of Hepatocyte nuclear factor 6 (Homo sapiens) (Q9UBC0 whole entry, looked up): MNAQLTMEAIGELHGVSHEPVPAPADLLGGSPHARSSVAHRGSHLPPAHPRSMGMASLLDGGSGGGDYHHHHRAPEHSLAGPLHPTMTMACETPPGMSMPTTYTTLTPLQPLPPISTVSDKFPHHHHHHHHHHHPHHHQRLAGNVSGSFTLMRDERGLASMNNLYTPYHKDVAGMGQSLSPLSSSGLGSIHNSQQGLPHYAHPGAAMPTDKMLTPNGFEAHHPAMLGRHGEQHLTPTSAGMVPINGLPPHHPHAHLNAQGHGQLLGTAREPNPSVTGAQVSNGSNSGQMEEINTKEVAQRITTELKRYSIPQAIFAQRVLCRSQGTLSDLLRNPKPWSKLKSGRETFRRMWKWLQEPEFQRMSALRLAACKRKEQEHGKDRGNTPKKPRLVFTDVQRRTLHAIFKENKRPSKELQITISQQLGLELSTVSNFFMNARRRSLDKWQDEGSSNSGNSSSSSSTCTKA
Sequence of Signal transducer and activator of transcription 3 (Homo sapiens) (P40763 whole entry, looked up, the tested form may be a part): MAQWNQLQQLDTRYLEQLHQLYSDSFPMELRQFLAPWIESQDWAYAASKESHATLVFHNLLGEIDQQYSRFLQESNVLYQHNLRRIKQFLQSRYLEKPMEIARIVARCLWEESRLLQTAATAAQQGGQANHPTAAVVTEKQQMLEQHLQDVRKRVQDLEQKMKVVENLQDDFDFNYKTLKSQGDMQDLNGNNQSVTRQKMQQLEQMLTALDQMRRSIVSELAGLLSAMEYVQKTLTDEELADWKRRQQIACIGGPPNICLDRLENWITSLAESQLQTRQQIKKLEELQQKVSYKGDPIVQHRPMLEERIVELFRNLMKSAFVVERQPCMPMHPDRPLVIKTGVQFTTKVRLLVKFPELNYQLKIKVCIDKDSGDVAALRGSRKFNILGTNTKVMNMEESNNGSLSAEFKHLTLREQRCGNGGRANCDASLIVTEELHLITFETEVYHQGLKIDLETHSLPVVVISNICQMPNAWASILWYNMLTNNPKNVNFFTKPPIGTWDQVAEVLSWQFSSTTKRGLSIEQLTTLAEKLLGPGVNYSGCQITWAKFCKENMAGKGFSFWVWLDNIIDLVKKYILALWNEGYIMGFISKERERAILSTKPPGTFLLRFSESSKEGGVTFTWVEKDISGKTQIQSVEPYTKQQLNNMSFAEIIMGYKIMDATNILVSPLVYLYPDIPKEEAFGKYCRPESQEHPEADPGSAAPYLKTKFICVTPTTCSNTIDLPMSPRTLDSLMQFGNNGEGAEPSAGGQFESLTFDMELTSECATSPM
Sequence of Hepatocyte nuclear factor 4-alpha (Homo sapiens) (P41235 whole entry, looked up): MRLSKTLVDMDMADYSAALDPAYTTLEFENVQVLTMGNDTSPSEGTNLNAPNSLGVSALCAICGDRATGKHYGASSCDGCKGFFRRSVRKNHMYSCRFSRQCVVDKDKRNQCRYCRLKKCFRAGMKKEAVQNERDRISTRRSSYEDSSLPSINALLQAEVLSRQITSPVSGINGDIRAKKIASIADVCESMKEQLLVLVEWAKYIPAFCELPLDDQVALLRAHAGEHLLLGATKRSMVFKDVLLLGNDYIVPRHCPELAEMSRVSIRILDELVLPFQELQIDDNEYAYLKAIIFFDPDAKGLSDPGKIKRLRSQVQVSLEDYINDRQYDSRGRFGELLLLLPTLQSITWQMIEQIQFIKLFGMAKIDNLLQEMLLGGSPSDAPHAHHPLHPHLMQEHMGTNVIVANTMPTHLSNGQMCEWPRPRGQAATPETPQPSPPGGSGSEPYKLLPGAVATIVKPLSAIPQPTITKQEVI
Sequence of Heat shock factor protein 1 (Homo sapiens) (Q00613 whole entry, looked up, the tested form may be a part): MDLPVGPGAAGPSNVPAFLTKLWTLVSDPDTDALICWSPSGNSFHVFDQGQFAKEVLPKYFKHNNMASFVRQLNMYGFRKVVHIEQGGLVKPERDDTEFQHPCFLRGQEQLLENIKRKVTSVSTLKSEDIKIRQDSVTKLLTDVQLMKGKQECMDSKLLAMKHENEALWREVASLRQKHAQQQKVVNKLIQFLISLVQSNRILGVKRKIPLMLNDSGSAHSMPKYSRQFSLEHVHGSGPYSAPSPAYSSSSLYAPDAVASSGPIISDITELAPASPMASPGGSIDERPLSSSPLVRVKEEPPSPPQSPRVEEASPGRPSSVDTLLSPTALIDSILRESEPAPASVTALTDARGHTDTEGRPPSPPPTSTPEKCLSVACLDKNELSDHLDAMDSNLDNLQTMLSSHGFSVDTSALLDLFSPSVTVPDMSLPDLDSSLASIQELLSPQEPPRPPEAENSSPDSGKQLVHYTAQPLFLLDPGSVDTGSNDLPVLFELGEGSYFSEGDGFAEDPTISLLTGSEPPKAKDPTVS

With `Clc1ccc(Sc2cc(Cl)c(Cl)cc2Cl)cc1`, the call in [1], in test [2], in [3], in test [4], in test [5] and in [6] was inactive. The molecule was classed as inactive in test [7], in [9], in [10], in test [11] and in test [12]. Further, the AC50 in test [8] was 7.54 µM (active).

`CO[Si](CCCNCCN)(OC)OC`: the outcome in [3], in test [13], in test [14], in [6], in test [7] and in [15] was inactive. In addition, the molecule was called inactive in test [16] and in test [17].

Take `CNC(=C[N+](=O)[O-])NCCSCc1csc(CN(C)C)n1`: the call in test [1], in test [2], in [13], in test [4], in test [14] and in test [5] was inactive. In addition, the result in test [6], in [18], in [15], in test [8], in test [9] and in [10] was inactive. The result in test [19] and in test [11] was inactive.

Regarding `C=CCOCC(CC)(CO)COCC=C`, the result in test [1], in test [2], in test [13], in test [4], in [14] and in test [7] was inactive. For the same molecule, the result in test [18], in test [8], in [20], in [9], in test [10] and in [11] was inactive.

Consider `Oc1cccc2ccccc12`, for which the call in test [1], in test [2], in [4], in [14], in test [5] and in test [7] was inactive. For the same molecule, the call in test [18], in [17], in [8], in test [20], in test [9] and in [19] was inactive. The outcome in [11] and in test [12] was inactive. In [15], the AC50 is 4.38 µM (active).

In the case of `O=[N+]([O-])c1ccc2nc[nH]c2c1`, the molecule was called inactive in [13], in test [4], in test [14], in test [5], in [18] and in [15].

As to `NCc1ccccc1`, the outcome in test [1], in [2], in test [3], in test [13], in [4] and in test [14] was inactive. Moreover, the call in test [6], in test [15], in test [16], in test [17], in test [8] and in test [20] was inactive. The molecule was classed as inactive in test [9], in test [19] and in [12].

Turning to `c1cc[c]([Bi]([c]2ccccc2)[c]2ccccc2)cc1`, the outcome in test [1], in test [2], in test [3], in test [13], in [4] and in test [14] was inactive. Besides, the outcome in test [5], in test [6], in test [7], in [18] and in test [16] was inactive. Besides, the values for the AC50 in test [15] and in test [8] were 48.9 µM (active) and 7.42 µM (active), respectively.

Consider `CCCCCC[C@@H](O)C/C=C\CCCCCCCC(=O)O`, for which the call in test [1], in test [4], in [14], in [6], in [7] and in [18] was inactive. For the same molecule, the molecule was classed as inactive in test [16], in test [20], in test [9], in test [10], in test [19] and in test [11]. The outcome in test [12] was inactive. Also, the AC50 in test [2] is 186 µM (active); in [3] it was 160 µM (active); in test [13], 187 µM (active); in [5], 160 µM (active); in test [15] it was 100 µM (active); in [17], 8.72 µM (active). The AC50 in test [8] was 30.9 µM (active); in test [9], 30.5 µM (active); in test [10] it was 36.6 µM (active); in test [19], 37.4 µM (active); in [12] it was 73.6 µM (active).

Source of the values: PubChem BioAssay (EPA / NIEHS).
